NS1 function inh: influenza NS1 inhibition. AID 2326. hit rate 0.4% among 270,000. Potency, µM (top dose mostly 46.1 µM), for inactives: at the highest dose activity, positive = more growth; calls by dose curve; note: potency is the fitted concentration of half-maximal effect; actives are rising curves; nearly all actives have a fitted effect of over 50% in size
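A cell-based growth assay was used: compounds that relieve NS1-induced slow growth of budding yeast raise OD600. Assay medium was yeast nitrogen base with ammonium sulphate and -URA supplement, pH 6.0, with 2% galactose.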
AmpC inh detg: blocks E. coli AmpC beta-lactamase in detergent assay; AmpC hydrolysis of nitrocefin, absorbance 480 nm, 0.01% Triton; Potency, µM (top dose mostly 114 µM), without a hit: top-dose activity change, negative = inhibition, hits mostly inhibitors; P00811; hit rate 0.041% among 370,000; AID 485294;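 note: potency is the fitted concentration of half-maximal effect; 0% = no-compound wells and -100% = no-enzyme wells; nearly all actives have a fitted effect of over 25% in size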
Target sequence (P00811 whole entry, looked up): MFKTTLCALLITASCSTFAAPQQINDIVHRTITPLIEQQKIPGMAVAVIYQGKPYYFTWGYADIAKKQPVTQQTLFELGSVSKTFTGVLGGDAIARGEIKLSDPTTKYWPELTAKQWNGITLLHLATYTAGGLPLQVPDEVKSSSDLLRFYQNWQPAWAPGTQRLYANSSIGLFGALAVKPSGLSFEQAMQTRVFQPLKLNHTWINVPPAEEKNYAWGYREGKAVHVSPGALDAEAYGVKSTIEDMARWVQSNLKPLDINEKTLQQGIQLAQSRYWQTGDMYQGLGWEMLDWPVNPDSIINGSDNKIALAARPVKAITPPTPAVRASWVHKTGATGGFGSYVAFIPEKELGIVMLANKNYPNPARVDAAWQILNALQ
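20 mM phosphate pH 7.0 + 0.01% (detergent screen) or 0.0001% Triton X-100; 5.3 nM AmpC reagent; cpd preinc 15 min RT; nitrocefin (800 uM stock) to start; A480 q20 s × 4 min; Activity was normalised to no-enzyme and no-compound control wells.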
Cycloheximide cs: counter-screen hit for Shiga toxin inhibitors, cycloheximide. cell reporter, cycloheximide protein synthesis inhibition counterscreen. max response, %. hit rate 12% among 300,000; in the data active = max response mostly above about 13%, no sharp cut-off; inactive = mostly below about 14%; note: read at 38.3 µM for the half of the compounds with a filed dose; 0% is about no effect
AmpC inh no detg: AmpC beta-lactamase inhibition without detergent; P00811; AmpC nitrocefin hydrolysis, absorbance 480 nm, 0.0001% Triton; Potency, µM (top dose mostly 57.1 µM), inactives show at the top dose activity change, negative = inhibition, hits mostly inhibitors; hit rate 0.52% among 330,000;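 note: potency is the fitted concentration of half-maximal effect; plate controls were no compound for no effect and no enzyme for full effect; nearly all actives have a fitted effect of over 20% in size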
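AmpC (5.3 nM in the dispensed reagent) in 20 mM phosphate pH 7.0 with 0.01% (detergent screen) or 0.0001% Triton X-100 was preincubated with compounds for 15 min at room temperature. Nitrocefin was then added from an 800 uM solution, and hydrolysis was followed at 480 nm.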
Shiga inhibitor: blocks Shiga toxin action in Vero cells; inhibition, % at 38.7 µM; Vero cells, Shiga toxin protein synthesis inhibition reporter; AID 2315; hit rate 9.2% among 290,000; in the data active = inhibition mostly above about 28%, no sharp cut-off; inactive = mostly below about 43%; note: 0% is about no effect
An asterisk follows results filed as active; ? = inconclusive; · = no result shown. The entries come from a sample that favours hits as a whole. Unless noted, calls come from the whole dose curve; as a rule, active = well fitted curve in the direction sought with a large enough effect; inconclusive = small, poorly fitted or top-dose-only effect, or another doubt; inactive = no such curve, though single readings can be large; an effect the other way counts as inactive or inconclusive.

SMILES	NS1 function inh	AmpC inh detg	Cycloheximide cs	AmpC inh no detg	Shiga inhibitor
CCOc1cccc(OCCOCCN(C)C)c1	-1.7%	-11.7%	12.1	-10.6%	51.8*
COc1cc(C(=O)Nc2sc3c(c2C(=O)O)CCC3)cc(OC)c1OC	-0.7%	-5.2%	-2.5	-15.6%	24.6
O=C(/C=C/c1ccco1)NC(=S)Nc1ccccc1	9.5%	?	41.6*	-47.2%	·
CCN1C(=O)[C@@H]2Cc3c([nH]c4ccccc34)C(c3ccc(OC)cc3)N2C1=S (stereo partly drawn)	7.9%	4.9%	21.5*	-26.8%	32.4*
COc1ccc(CN2CCN(CCc3ccccc3)C(CCO)C2)cc1Cn1cncn1 (stereo not drawn)	-2.3%	7.2%	-0.5	15.1%	-20.6
CCOC(=O)c1ccc(N2C(=O)c3n[nH]c(C)c3C2c2ccc(OC)c(OC)c2)cc1 (stereo not drawn)	-12.6%	-0.3%	3.6	109.7%	-15.5
COc1nc(NCc2ccco2)nc(N2CCC(C)CC2)n1	-21.3%	?	-2.6	-2.9%	15.8
O=C(O)Cc1ccc(NC(=O)c2ccc(NC(=O)c3ccco3)cc2)cc1	12.3%	?	-1.1	-24.4%	18.4
COc1ccc(/C=C/C(=O)OCC(=O)Nc2cc(S(=O)(=O)N(C)C)ccc2Cl)cc1	-10.3%	2.2%	12.8*	-13.8%	58.4*
O=C(Oc1ccc(/C=N/NC(=O)c2ccccc2F)cc1)c1ccccc1	-4.0%	-4.1%	27.5*	-24.2%	83.2*
COc1ccc(NC(=O)c2ccco2)cc1NC(=O)c1ccccc1[N+](=O)[O-]	-7.6%	2.9%	-4.9	-18.1%	-2.2
CC(=O)NCCc1nc2cc(NC(=O)c3cccs3)ccc2n1C	·	-1.1%	21.8	-24.6%	22.6
CCOc1ccc(N(C)C(=O)C2CCN(S(=O)(=O)c3ccc4c(c3)CCCN4C(C)=O)CC2)cc1	·	-5.7%	·	·	·
N#CCCN(C(=O)COC(=O)CNS(=O)(=O)c1ccc2ccccc2c1)c1ccccc1	·	5.0%	·	46.7%	·
Cc1ccc(-n2ncc3c(SCc4ccccn4)ncnc32)c(C)c1	·	?	44.5*	149.3%	110.5*
COc1cccc(C(=O)Nc2nnc(-c3cccs3)o2)c1	-199.0%	-17.7%	32.5*	-32.9%	93.2
CN(Cc1cnn(C)c1)Cc1nc(-c2ccc(Cl)cc2)no1	-1.9%	0.2%	15.9*	42.1%	40.6
C=CCc1cccc(CNc2nc3ccccc3n2C)c1O	-16.3%	-6.6%	12.1	-12.0%	40.7
O=C(O)c1cccc(NC(=S)N/N=C/c2ccccc2OCc2ccc(Br)cc2)c1	13.5%	4.6%	15.9*	-42.5%	69.0
COc1cc(/C=N/NC(=O)c2cc3ccccc3[nH]2)ccc1O	4.9%	5.3%	7.4	-34.6%	13.9
COc1ccc(C(=O)O/N=C(\N)c2ccccc2)c(OC)c1	-101.3%	-12.3%	32.3*	-15.0%	10.5
CC(/C=N/Nc1nc(C)cc(C)n1)=C\c1ccc(C(C)C)cc1	8.3%	?	34.6*	0.7%	59.3*
CSCc1cccc(C(=O)OC(C)C(=O)Nc2c(C)n(C)n(-c3ccccc3)c2=O)c1 (stereo not drawn)	·	-10.3%	·	29.7%	·
O=C(NC(=S)Nc1ccc(N2CCOCC2)cc1)c1ccco1	-4.2%	?	31.7*	-10.0%	43.3*
Cc1nc2ccc(NS(=O)(=O)c3cccc([N+](=O)[O-])c3)cc2s1	·	·	·	-32.7%	·
SMILES	NS1 function inh	AmpC inh detg	Cycloheximide cs	AmpC inh no detg	Shiga inhibitor
CCc1cccc(NC(=O)CCc2c(C)nn(-c3ccc(N4CCCCC4)nn3)c2C)c1	-18.7%	2.9%	40.2*	75.5%	95.0*
CN(C)/C=N/C(=S)Nc1ccc(F)cc1	5.9%	-2.9%	24.7*	·	38.1*
O=C1CCC/C(=N/NC(=O)c2cc(NS(=O)(=O)c3cccs3)cc(NS(=O)(=O)c3cccs3)c2)C1	24.8%	-4.0%	-2.0	11.2µM*	-11.8
CC1(C)CC(=O)c2cc(OCC(=O)N3CCCCCC3)ccc2O1	-4.2%	?	56.8*	4.6%	80.0*
Cc1ccc(NC2=C(CC(=O)O)C(c3ccc(F)cc3)N(c3ccc(C)cc3)C2=O)cc1 (stereo not drawn)	·	7.9%	·	·	·
COc1ccc(Cc2cnc(N)s2)cc1	2.4%	-4.3%	5.4	-12.3%	24.0
O=C(/C=C/c1ccnc2ccccc12)c1cccs1	-68.7%	1.5%	37.6*	-8.9%	72.9*
O=C(O)C1C2CC3C(OC(=O)C31)C2Cl (stereo not drawn)	-0.6%	-10.9%	1.6	-10.6%	-3.4
CC(=O)OCCCN1c2ccccc2Nc2nnc(-c3ccccc3)cc21	-0.7%	3.1%	36.4*	-18.9%	68.0*
COc1ccccc1CNC(=O)C1CCC(=O)N(CCCN2CCCC2=O)C1 (stereo not drawn)	0.3%	-11.0%	-3.5	-14.7%	-5.9
CC(C)(C)c1ccc(/C=N/N2C(=O)CSC2=S)cc1	-12.0%	?	15.8*	-51.4%	29.7
CCOC(=O)NC1(Nc2ccc(C)cc2)Oc2ccccc2O1	10.5%	?	55.1*	-7.6%	46.4*
Cc1ccc(NC(=O)COC(=O)C2CC2(Cl)Cl)cc1C (stereo not drawn)	·	4.1%	31.1*	-20.6%	59.5
CC(=O)N1c2ccc(S(=O)(=O)NCC3CCC(C(=O)Nc4cc(C)ccn4)CC3)cc2CC1C (stereo not drawn)	-23.8%	1.3%	1.2	33.0%	8.5
CCCN1CCN(CCNC(=O)Nc2ccc(OC)cc2OC)CC1	·	19.0%	·	·	·
Cc1ccc(S(=O)(=O)CCc2ccccn2)cc1	-3.3%	-13.5%	-2.0	-19.1%	-1.9
CN(C)/C=N/C(=S)Nc1ccccc1Cl	-7.2%	4.4%	39.1*	1.7%	49.3*
N#Cc1nc(COc2ccccc2Cl)oc1NCCc1ccccc1	·	-8.5%	·	·	·
Cc1cc(C)n(C(=O)c2nn(C)c(C)c2[N+](=O)[O-])n1	19.4%	1.1%	-1.2	-6.3%	-6.8
CCN(CC)S(=O)(=O)c1cc(C(=O)O)ccc1Cl	?	-3.7%	0.8	-28.4%	22.7
COC(=O)c1ccc(NC(=O)CNc2ccccc2)cc1	-35.9%	6.8%	35.5*	-29.1%	61.2*
Cc1ccc(NC(=O)Cn2nc(-c3ccccc3)nc(Cc3ccccc3)c2=O)cc1	·	0.1%	·	·	·
O=C1c2ccccc2C(=O)N1OCc1ccccc1[N+](=O)[O-]	4.9%	1.4%	24.4*	-3.1%	81.9
O=c1nc(NCc2ccccc2Cl)cn[nH]1	11.7%	2.0%	0.5	-7.1%	10.3
Cc1ccc(C(=O)Nc2nccs2)cc1	-11.2%	-2.1%	36.6*	-21.4%	115.9*
SMILES	NS1 function inh	AmpC inh detg	Cycloheximide cs	AmpC inh no detg	Shiga inhibitor
COc1ccc(OC)c(C(=O)NC(CC(N)=O)c2ccc(N3CCN(c4ccccn4)CC3)c([N+](=O)[O-])c2)c1 (stereo not drawn)	-7.4%	-7.4%	-0.8	82.5%	-3.1
CCOC(=O)c1ccc(NC2OC(=O)c3ccccc32)cc1 (stereo not drawn)	-1.5%	0.6%	14.5*	-2.4%	-5.0
CC1(c2ccc(NC(=O)c3ccccc3F)cc2)CC1(Cl)Cl (stereo not drawn)	3.1%	?	34.9*	-36.7%	·
O=C(NCC1CCCCC1)c1cc2ccccc2cc1O	-34.4%	2.1%	31.8*	14.1µM*	74.1*
CN(C)CCCN(C(=O)C1COc2ccccc2O1)c1nc2cc3c(cc2s1)OCO3 (stereo not drawn)	7.1%	?	-1.9	21.4%	1.9
Cc1nnc(N2CCC(C(=O)NC(C)C)CC2)c2nn(-c3ccc(Cl)cc3)c(C)c12	·	7.0%	·	·	·
Cc1ccc(N2CC(NC(=O)c3ccco3)CC2=O)cc1 (stereo not drawn)	·	0.9%	·	·	·
COc1ccccc1N1CCN(C(=O)CCC(=O)Nc2nnc(CC(C)C)s2)CC1	-7.8%	-1.0%	-2.9	152.3%	11.2
